In PubChem BioAssay AID1159580 (chemical genetic matrix, 2015):
In all, about 5,500 compounds went through this assay and about 2,000 (36%) were called active. Roughly 18% stayed inconclusive and do not appear here. No stated cut-off is given here; in the data, active means normalized growth mostly below about 0.91 (no sharp cut-off); inconclusive means no clear call, values can overlap the other calls; inactive means mostly above about 0.92. Some of the results follow.

Test: chemical genetic growth profiling, strain panel (AID 1159580);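 further: tested at 20 µM; growth read once vehicle control cultures reached saturation at 30 °C; 1 = growth at the plate median or of vehicle wells; lower values mean less growth of the strain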
Settings: growth OD

Measured: normalized growth

COc1ccc2c3c1OC1C(O)CC=C4C(C2)N(C)CCC431 (stereo unspecified)
inactive: S. cerevisiae deletion strains, locus YAL013W, strain DEP1, active compounds read low 0.994 | S. cerevisiae deletion strains, locus YBR021W, strain FUR4, active compounds read low 1.01 | S. cerevisiae deletion strains, locus YBR229C, strain ROT2, active compounds read low 1.01 | S. cerevisiae deletion strains, locus YCL029C, strain bik1, active compounds read low 1.03 | S. cerevisiae deletion strains, locus YDL035C, strain GPR1, active compounds read low 1.01 | S. cerevisiae deletion strains, locus YDL074C, strain BRE1, active compounds read low 1.04 | S. cerevisiae deletion strains, locus YDL101C, strain DUN1, active compounds read low 1.03 | S. cerevisiae deletion strains, locus YDL134C, strain PPH21, active compounds read low 1.01 | S. cerevisiae deletion strains, locus YDL185W, strain tfp1, active compounds read low 1.02 | S. cerevisiae deletion strains, locus YDL192W, strain arf1, active compounds read low 1.02 | S. cerevisiae deletion strains, locus YDR101C, strain arx1, active compounds read low 1 | S. cerevisiae deletion strains, locus YDR150W, strain NUM1, active compounds read low 1.02 | S. cerevisiae deletion strains, locus YDR162C, strain NBP2, active compounds read low 1.01 | S. cerevisiae deletion strains, locus YDR318W, strain mcm21, active compounds read low 1.02 | S. cerevisiae deletion strains, locus YDR388W, active compounds read low 1 | S. cerevisiae deletion strains, locus YDR502C, strain sam2, active compounds read low 1.01 | S. cerevisiae deletion strains, locus YEL061C, strain CIN8, active compounds read low 1.01 | S. cerevisiae deletion strains, locus YER110C, active compounds read low 1.02 | S. cerevisiae deletion strains, locus YER155C, strain BEM2, active compounds read low 0.996 | S. cerevisiae deletion strains, locus YER167W, strain BCK2, active compounds read low 1.03 | S. cerevisiae deletion strains, locus YGL078C, strain dbp3, active compounds read low 1.01 | S. cerevisiae deletion strains, locus YGL086W, strain mad1, active compounds read low 1.02 | S. cerevisiae deletion strains, locus YGL248W, strain PDE1, active compounds read low 1.02 | S. cerevisiae deletion strains, locus YGR078C, strain PAC10, active compounds read low 1.03 | S. cerevisiae deletion strains, locus YGR135W, strain pre9, active compounds read low 1.01 | S. cerevisiae deletion strains, locus YGR229C, strain SMI1, active compounds read low 0.993 | S. cerevisiae deletion strains, locus YGR252W, strain gcn5, active compounds read low 1.02 | S. cerevisiae deletion strains, locus YHR030C, strain SLT2, active compounds read low 1.01 | S. cerevisiae deletion strains, locus YHR079C, strain IRE1 (second series), active compounds read low 1.02 | S. cerevisiae deletion strains, locus YHR094C, strain hxt1, active compounds read low 1.01 | S. cerevisiae deletion strains, locus YHR129C, strain ARP1, active compounds read low 1.01 | S. cerevisiae deletion strains, locus YHR200W, strain rpn10, active compounds read low 1.01 | S. cerevisiae deletion strains, locus YIL066C, strain RNR3, active compounds read low 1.01 | S. cerevisiae deletion strains, locus YIL073C, strain SPO22, active compounds read low 1.1 | S. cerevisiae deletion strains, locus YIL125W, strain kgd1, active compounds read low 1.01 | S. cerevisiae deletion strains, locus YIR030C, strain dcg1, active compounds read low 1.02 | S. cerevisiae deletion strains, locus YJL095W, strain BCK1, active compounds read low 1.03 | S. cerevisiae deletion strains, locus YJL134W, strain LCB3, active compounds read low 1.01 | S. cerevisiae deletion strains, locus YJL168C, strain set2, active compounds read low 1.02 | S. cerevisiae deletion strains, locus YJL187C, strain SWE1 (second series), active compounds read low 1.02 | S. cerevisiae deletion strains, locus YJR043C, strain POL32, active compounds read low 1.03 | S. cerevisiae deletion strains, locus YJR075W, strain HOC1, active compounds read low 1.02 | S. cerevisiae deletion strains, locus YKL009W, strain mrt4, active compounds read low 1.03 | S. cerevisiae deletion strains, locus YKL068W, active compounds read low 1.01 | S. cerevisiae deletion strains, locus YKL085W, strain MDH1 (second series), active compounds read low 1.01 | S. cerevisiae deletion strains, locus YKL085W, strain MDH1, active compounds read low 1.01 | S. cerevisiae deletion strains, locus YKL190W, strain CNB1, active compounds read low 1.01 | S. cerevisiae deletion strains, locus YKR001C, strain vps1, active compounds read low 1.03 | S. cerevisiae deletion strains, locus YLR039C, strain RIC1, active compounds read low 1.04 | S. cerevisiae deletion strains, locus YLR058C, strain SHM2, active compounds read low 1.02 | S. cerevisiae deletion strains, locus YLR102C, strain apc9, active compounds read low 1.01 | S. cerevisiae deletion strains, locus YLR262C, strain YPT6, active compounds read low 1.05 | S. cerevisiae deletion strains, locus YLR268W, strain sec22, active compounds read low 1.02 | S. cerevisiae deletion strains, locus YLR330W, strain CHS5, active compounds read low 1.01 | S. cerevisiae deletion strains, locus YLR342W, strain FKS1 (second series), active compounds read low 1.02 | S. cerevisiae deletion strains, locus YLR371W, strain rom2, active compounds read low 1.01 | S. cerevisiae deletion strains, locus YLR418C, strain cdc73, active compounds read low 1.02 | S. cerevisiae deletion strains, locus YML016C, strain PPZ1, active compounds read low 1.02 | S. cerevisiae deletion strains, locus YML032C, strain rad52, active compounds read low 1.02 | S. cerevisiae deletion strains, locus YML124C, strain tub3, active compounds read low 1.02 | S. cerevisiae deletion strains, locus YMR078C, strain ctf18, active compounds read low 1.03 | S. cerevisiae deletion strains, locus YMR223W, strain ubp8, active compounds read low 1.03 | S. cerevisiae deletion strains, locus YMR263W, strain SAP30, active compounds read low 1.02 | S. cerevisiae deletion strains, locus YMR307W, strain GAS1, active compounds read low 0.962 | S. cerevisiae deletion strains, locus YNL067W, strain RPL9B, active compounds read low 1.03 | S. cerevisiae deletion strains, locus YNL128W, strain TEP1, active compounds read low 1.02 | S. cerevisiae deletion strains, locus YNL153C, strain GIM3, active compounds read low 1.02 | S. cerevisiae deletion strains, locus YNL233W, strain BNI4, active compounds read low 1.02 | S. cerevisiae deletion strains, locus YNL250W, strain rad50, active compounds read low 1.03 | S. cerevisiae deletion strains, locus YNL271C, strain bni1, active compounds read low 1.01 | S. cerevisiae deletion strains, locus YNL298W, strain CLA4, active compounds read low 1.03 | S. cerevisiae deletion strains, locus YNL307C, strain MCK1, active compounds read low 1.02 | S. cerevisiae deletion strains, locus YNL322C, strain KRE1, active compounds read low 1.01 | S. cerevisiae deletion strains, locus YNR052C, strain pop2, active compounds read low 1.02 | S. cerevisiae deletion strains, locus YOL006C, strain TOP1, active compounds read low 1.1 | S. cerevisiae deletion strains, locus YOL012C, strain htz1 0.859 | S. cerevisiae deletion strains, locus YOL147C, strain pex11, active compounds read low 1 | S. cerevisiae deletion strains, locus YOR061W, strain CKA2, active compounds read low 1.02 | S. cerevisiae deletion strains, locus YOR069W, strain VPS5, active compounds read low 1.01 | S. cerevisiae deletion strains, locus YOR136W, strain idh2, active compounds read low 1.02 | S. cerevisiae deletion strains, locus YOR144C, strain elg1, active compounds read low 1.02 | S. cerevisiae deletion strains, locus YOR184W, strain ser1, active compounds read low 1.03 | S. cerevisiae deletion strains, locus YOR316C, strain cot1, active compounds read low 1.02 | S. cerevisiae deletion strains, locus YPL055C, strain LGE1, active compounds read low 1.03 | S. cerevisiae deletion strains, locus YPL241C, strain CIN2, active compounds read low 1.01 | S. cerevisiae deletion strains, locus YPR119W, strain clb2, active compounds read low 1 | S. cerevisiae deletion strains, locus YPR141C, strain kar3, active compounds read low 1.01 | S. cerevisiae deletion strains, locus YPR163C, strain tif3, active compounds read low 1.02 | S. cerevisiae deletion strains, locus YPR167C, strain met16, active compounds read low 1.02 | S. cerevisiae deletion strains, strain wtn01, active compounds read low 1.01 | S. cerevisiae strains, strain wild type, active compounds read low 1
